Experimental data published in the supplement of paper PMC6555819.

Assays:
Test in all cases: PBM binding z-score (relative to random genomic background probes); higher = stronger binding; sequences stand for … in GC…GCGATTGACAGCGTAGAATGAAGG
[1] = test system: RARb homodimer (NR concentration 270 nM)
How it was run: (§1)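 Custom Agilent 4×180K protein-binding microarrays carried double-stranded probes. Their 34-nt variable regions held direct-repeat seeds, single-nucleotide variants, half-site ablations and random human genomic background sequences. Arrays were incubated 1 h with ligand-free nuclear receptor dimers in PBS pH 7.4, 2% milk, 0.02% Triton X-100, 1 mM DTT, 0.2 mg/mL BSA and 0.4 mg/ml salmon testes DNA. Antibodies against each partner (one per run) detected binding, and scanned fluorescence was regression-normalized. Binding z-scores use random background probes as reference.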

[2] = test system: RARg:RXRa (NR concentration 270 nM, RXRa partner concentration 90 nM)
How it was run: as §1

[3] = test system: RARg homodimer (NR concentration 270 nM)
How it was run: as §1

[4] = test system: RXRa DBDmut IVT, anti-RXR (DBD mutation: RXRa K156A/R161A, NR concentration 90 nM)
How it was run: as §1

[5] = test system: THRa:RXRa (NR concentration 90 nM, RXRa partner concentration 90 nM)
How it was run: as §1

[6] = test system: THRa homodimer (NR concentration 90 nM)
How it was run: as §1

[7] = test system: VDR homodimer (NR concentration 270 nM)
How it was run: as §1

[8] = test system: VDR:RXRa (NR concentration 270 nM, RXRa partner concentration 90 nM)
How it was run: as §1

| Sequence | PBM binding z-score [1] | PBM binding z-score [2] | PBM binding z-score [3] | PBM binding z-score [4] | PBM binding z-score [5] | PBM binding z-score [6] | PBM binding z-score [7] | PBM binding z-score [8] |
| --- | --- | --- | --- | --- | --- | --- | --- | --- |
| CCTTACGGGTCAAGGTTGTAGCACGGGTGGTACG | 3.2 | 4.54 | 4.07 | 0.452 | 2.38 | 0.122 | 1.18 | – |
| CGAACTAGGTCACCAGAACAGTGAAGAGGTTGGA | 3.14 | 4.44 | 5.22 | 1.11 | 2.87 | 0.853 | 0.565 | 1.86 |
| TTACCAAGGTGAAAGGTCGGTGATGCACGCCTTG | 2.16 | 3.18 | 1.51 | -0.134 | 2.66 | 0.427 | -0.0558 | – |
| ATCGAAAGGTCGAGTTGAGTATAGAGAAAGGGAA | 2.39 | 4.11 | 4.31 | 1.89 | 2.23 | -0.17 | 1 | 3.04 |
| CCGACTGGGGCAAAGGTCACCATACTCAGTACGA | 4.81 | 7 | 6.32 | 0.548 | 3.62 | 1.04 | 1.55 | 4.7 |
| CGGCCAAGGTCAAAGGTCAGTGAAGAGATGACGG | 5.37 | 9.05 | 8.47 | 3.57 | 4.99 | 2.52 | 3.31 | – |
| ACTAGCAGGCCAAGGGTGACTCAAGATTAGTCCG | 0.337 | 0.341 | 0.646 | -0.454 | 0.239 | -0.521 | -0.791 | -0.401 |
| CCTACGGGGCCAAAGGTCATTGATTCCAATGCTC | 4.5 | 6.59 | 5.24 | 1.86 | 3.78 | 0.564 | 2.99 | – |
| CCTACTGGGGCACGAAAGGTCATTGATTCAGTGA | 4.81 | 4.75 | 4.85 | 0.748 | 4.03 | 0.632 | 2.34 | – |
| ATCGAAAGGTCGAAGGTCAGTATACCCACCCGAA | 4.11 | 6.01 | 5.42 | 1.78 | 3.31 | 0.706 | 1.51 | – |
| GCTGCTAGGTTAACTGATGGTCAGCTAAAGCTCG | 0.815 | 1.6 | 0.672 | 0.235 | 0.689 | -0.683 | -0.649 | – |
| ATCGAAAAGTCGAAGGTGAGTATACCCACCCGAA | -0.251 | 0.436 | 0.586 | -0.665 | 0.0744 | -0.357 | -0.0912 | – |
| GCTGCTAGGTCAACTGATGGTCAGCTAAAGCTCG | 3.57 | 5.2 | 5.18 | 1.44 | 2.99 | 0.814 | 0.0317 | – |
| ACTAGCAGGTCAAGGGTCACTCAAGATTAGTCCG | 4.9 | 6.89 | 6.42 | 2.13 | 4.04 | 1.42 | 2.56 | – |
| ACTAGTTGGTCACCTGAGGTCACACACAATTCGG | 4.6 | 4.66 | 4.96 | 1.53 | 5.34 | 5.66 | 5.13 | – |
| CCTAGTTGGGCAGGAGGTCACACACCGGATATGA | 3.48 | 3.98 | 3.52 | -0.0255 | 3.14 | 1.57 | 1.37 | – |

| Sequence | PBM binding z-score [1] | PBM binding z-score [2] | PBM binding z-score [3] | PBM binding z-score [4] | PBM binding z-score [5] | PBM binding z-score [6] | PBM binding z-score [7] | PBM binding z-score [8] |
| --- | --- | --- | --- | --- | --- | --- | --- | --- |
| CAAACTAGGTCACGAAAGGGCAAAGTCGAATGAC | 4.43 | 5.81 | 6.33 | 1.77 | 4.54 | 1.42 | 1.35 | – |
| CAAACTAGGTCACAGAGGTCAAACTCCGTGCGTA | 5.75 | 7.7 | 7.96 | 3.78 | 4.66 | 3.37 | 7.66 | – |
| GCTAGTTTGTCAGTAAAAGGTCACACACCGGTCG | 5.18 | 5.07 | 4.23 | 1.18 | 3.6 | 1.61 | 2.4 | – |
| TATTGTAGATCAAAGGTTAAGAAAGCCGAAGCCT | 1.38 | 2.06 | 1.28 | -0.592 | 1.37 | -0.344 | 0.214 | – |
| TAGCCTAGGTCATTCAGGCGCCAGTATAGAAAGC | 2.25 | 3.97 | 4.09 | 1.78 | 2.7 | 0.451 | 1.3 | – |
| ATCTAAAGGTCGAAGGTGAGTATACCCACCCGAA | 2.54 | 4.32 | 3.66 | 1.74 | 2.21 | 0.159 | 0.755 | – |
| ATATGTAGGTTAGCGTCATTCAGAAAGTAGGGAA | 0.285 | 0.435 | 0.62 | -0.0875 | 0.15 | -0.253 | 0.0488 | – |
| CCGACTGGGGCAAAGGTTACCATGCTCAGTACGA | 2.01 | 3.66 | 1.55 | -0.0654 | 1.74 | -0.38 | -0.359 | – |
| CAAACTAGGTCACCGGAAGGTCAAAGTTCGCATG | 5.7 | 8.56 | 7.83 | 2.41 | 4.59 | 3 | 4.52 | – |
| CCTACTGTGCCATTCAGAGGTCATTGATCATATG | 4.39 | 4.2 | 2.75 | 1.79 | 3.38 | 2.43 | 3.56 | – |
| TCTCGGATGACACGAAAGGTCAGAGCTCGACATC | 4.3 | 4.19 | 3.99 | 1.08 | 2.79 | 0.526 | 0.594 | – |
| CGTCAAAGTTCAAGCTAACGTAACAGAAAGCAGC | 3.86 | 5.65 | 6.4 | 4.63 | 1.86 | -0.403 | 3.69 | – |
| TAGCCTAGGTCAAGCGGGCCAGTATAGTGTCGGC | 3.29 | 4.34 | 5.14 | 0.428 | 2.9 | 0.702 | -0.353 | – |
| CTCGAAAGGTGGTGCTCAGGTGAGTATACCAAAC | 0.207 | 0.0538 | -0.152 | -0.443 | 1.78 | 0.504 | -0.0516 | – |
| ATCGAATGGTCGTGAGGTGAGTATACAGAAAGGC | 0.456 | 0.502 | 0.684 | -0.556 | 1.5 | 1.09 | 0.0134 | – |
